MARV entry inh = qHTS for inhibitors of binding or entry into cells for Marburg Virus | Marburg virus pseudotyped entry inhibition, cell reporter | Potency, µM (series often up to 37.8 µM), without a hit: at the highest dose activity change, negative = inhibition, hits mostly inhibitors | 300,000 compounds, 1.8% hits; calls by dose curve; tested in HEK293 cells; further: potency means the concentration at half of the fitted maximal effect
HCV inh = qHTS Assay for Inhibitors of Hepatitis C Virus (HCV); Huh7.5.1 HCVcc-Cre infection, luciferase reporter, 44 h; Potency, µM (top dose mostly 41.8 µM), for the others: top-dose activity change, negative = inhibition, actives largely listed as inhibitors; 340,000 compounds, 3.4% hits; active means well fitted inhibition curve with a large enough effect; inconclusive means small, poorly fitted or top-dose-only effect, or another doubt; inactive means no such curve, though single readings can be large or run the other way; further: potency means the concentration at half of the fitted maximal effect
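Cells seeded at 1,000/well and cultured 4 h, then compounds added followed by HCVcc-Cre virus (~0.5 moi). After 44 h further culture, luciferase substrate was added, plates held 15 min at room temperature, and luminescence read for 15 sec.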
Lassa entry inh = qHTS for Inhibitors of binding or entry into cells for Lassa Virus; Potency, µM (doses to about 37.9 µM), for inactives: at the top dose activity change, negative = inhibition, actives largely listed as inhibitors; Lassa virus pseudotype entry inhibition, cell reporter; 300,000 compounds, 1.2% hits; AID 540256, 2011; calls by dose curve; tested in HEK293 cells; further: potency means the concentration at half of the fitted maximal effect; nearly all actives have a fitted effect of over 50% in size
FMDV antiviral = High Throughput Screening for Foot and Mouth Disease Virus Antivirals; FMDV antiviral cell-based qHTS; Potency, µM (highest dose often 57.9 µM), for inactives: top-dose activity change, negative = inhibition, actives largely listed as inhibitors; 410,000 compounds, 1.2% hits; calls by dose curve; tested in HEK293T cells; further: read-out not given here; potency means the concentration at half of the fitted maximal effect; nearly all actives have a fitted effect of over 45% in size
HCMV antiviral = qHTS Assay for inhibitors of the human cytomegalovirus (HCMV); activity change, negative = inhibition, % at 57.5 µM; HFF cells, HCMV-luciferase reporter, 72 h; active compounds read low; 410,000 compounds, 4.5% hits; in the data active means activity change below about -60%; inconclusive means no clear call, values can overlap the other calls; inactive means above about -39%
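Screen run at 2 compound doses on HFFs infected with reporter HCMV, MOI 1 PFU/cell. Luciferase activity from cell lysates at 72 h post infection gave inhibition relative to buffer-only and Salinomycin wells.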
* = called active by the depositor; ? = inconclusive; . = no result shown; [ ] = dose if it differs, or a comment. Hits are enriched below; roughly 7.9% of the tested compounds scored in any of these assays. On the % scale 0 is the no-effect control and ±100 the full control effect.

SMILES	MARV entry inh	HCV inh	Lassa entry inh	FMDV antiviral	HCMV antiviral
CCOC(=O)c1cnc(SCc2ccc(Cl)c(Cl)c2)nc1N1CC1	-21.0%	11.2µM*	?	?	23.1
Cc1ccc(OCC(=O)c2cc(C)n(-c3cc(C)on3)c2C)c([N+](=O)[O-])n1	4.2%	?	-14.6%	11.6%	-22.6
O=C(NCC(=O)N1CC=C(c2ccccc2)CC1)c1ccccc1Br	?	?	-3.4%	?	-26.6
COc1ccc(OC2C(=O)N(c3ccc(F)cc3)C2c2ccc(OC)c(OC)c2)cc1 (configuration not stated)	-15.9%	-11.3%	1.9%	.	-31.4
COc1cccc(NC(=O)N(Cc2c[nH]c3ccccc23)C2CCCCC2)c1	?	.	-16.0%[46.1 µM]	13.2%	39.6
CN(C)CCN(Cc1ccccc1)C(=O)c1[nH]c(C(F)(F)F)nc1-c1ccccc1	.	.	.	35.5µM*	-1.7
Cc1cccc(C(=O)NC(=S)NCc2ccccc2)c1	14.4%	-10.5%	17.8µM*	29.9%	?
Cn1c(=O)c2cc(NC(=O)Cc3ccccc3F)ccc2n1-c1ccc(C(C)(C)C)cc1	.	.	.	-5.8%	-31.0
CCOC(=O)c1c(NC(=O)COC(=O)CNC(=O)c2ccc(Cl)cc2Cl)sc(C(=O)N(C)C)c1C	23.4%	-22.5%	?	3.2%	-0.2
CC(C)(C)NC(=O)CN1CCN(C(=O)CCl)CC1	?	-25.7%	?	?	-63.4*
CCOC(=O)c1c(-c2ccc(OC)cc2)csc1NC(=O)CSc1ncnc2sccc12	-33.8%	?	-7.3%	?	-71.0*
Cc1cc(C)c(C(=O)N2CCCC(N3CCN(c4ccc(F)cc4)CC3)C2)o1 (configuration not stated)	?	?	?	?	-69.0*
O=C(C1CCCN(S(=O)(=O)c2cccc3nsnc23)C1)N1CC=C(c2ccccc2)CC1 (configuration not stated)	?	12.6µM*	?	20µM*	-61.4*
COc1ccc(-c2nc(C)c(CCNS(=O)(=O)c3cc(C)c(C)cc3C)s2)cc1	.	.	-19.5%[46.1 µM]	53.0%	-23.2
CC(=O)Nc1cc(C(=O)N2CCN(c3ccccc3)CC2C)cc2ncn(CCc3ccccn3)c12 (configuration not stated)	.	.	.	0.0%	.
Cc1[nH]c2ccccc2c1C(=O)C(=O)Nc1ccc2c(c1)OCCO2	?	-8.1%	19.8%[46.1 µM]	24.6%	82.3
CCOC(=O)C1(Cc2ccccc2C)CCCN(S(=O)(=O)c2cccnc2)C1 (configuration not stated)	?	-6.5%	-15.9%	-23.3%	-92.5*
COc1ccc(OC)c(-c2cc(Cl)c3c(c2)CC(CNC(=O)/C=C/c2ccccn2)O3)c1 (configuration not stated)	.	.	.	11.5%	.
Cc1ccc(Cl)cc1-n1ncc2c(NC3CCCCC3)ncnc21	.	.	?	?	-78.2*
Cc1ccc(OCC(=O)NCC2(N3CCOCC3)CCCCC2)cc1C	?	.	0.6%[46.1 µM]	-20.8%	-60.3*
Cc1ccc(CN2CCN(CC(=O)NCCCN3CCN(c4ccc(F)cc4)CC3)C2=O)cc1	-26.7%	8.91µM*	-15.7%	?	?
CC(=O)NNc1cc(C)nc(N)n1	7.2%	4.6%	3.9%	7.2%	5.7
Oc1c(C(Nc2nc3ccccc3s2)c2ccco2)ccc2cccnc12 (configuration not stated)	?	2.51µM*	?	25.7%	-97.6*
CCN(CC)c1nc(Nc2ccc(Cl)cc2)nc(OCC#N)n1	?	?	-3.8%	?	-67.7*
O=C(Nc1ccc(N2CCN(C(=O)c3ccc(Cl)cc3)CC2)cc1)c1ccc2c(c1)OCCO2	?	7.08µM*	?	11.2µM*	-92.0*
O=C(Nc1ccccc1N1CCCCC1)c1ccc(Cl)c([N+](=O)[O-])c1	1.5%[14.2 µM]	12.6µM*	30.3%	?	24.5
COc1ccc2c(C)cc(SCC#N)nc2c1	-14.3%	?	5.5%	5.3%	-9.5
O=C(Cc1ccccc1)N1CCN(c2ccc([N+](=O)[O-])cc2)CC1	1.4%	-15.8%	.	?	-63.6*

Assay outcomes (PubChem BioAssay)
